Compound activity (PubChem)
PAFAH1B3 inh – PAFAH1B3 (human) inhibition. Q15102. recombinant PAFAH1B3, FP-rhodamine probe, fluorescence polarization. inhibition, % at 3.39 µM. 340,000 tested, 0.28% active. AID 492972;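 active = inhibition above the screen-wide average of all tested compounds plus 3 SD, cut at about 25% in these data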
TCR-CD3 inh – blocks the human TCR-CD3 interaction. inhibition, % at 9.4 µM. TAMRA-labeled TCR probe fluorescence, biochemical. 360,000 tested, 0.37% active; in the data active = inhibition above about 19%;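 also: recombinant mutant TCR 2C K166C tagged with TAMRA read by polarization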
PAFAH2 inh – PAFAH2 (human) inhibition. inhibition, % at 3.39 µM. 340,000 tested, 0.99% active. Q99487. recombinant PAFAH2, FP-rhodamine activity probe, fluorescence polarization;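 active = inhibition above the mean over all tested compounds plus 3 SD, cut at about 30% in these data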;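 also: inhibitors block probe labeling of enzyme so polarization drops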
pPAFAH inh – pPAFAH (human) enzyme inhibition. Q13093. recombinant pPAFAH, FP-rhodamine probe fluorescence polarization. inhibition, % at 3.39 µM. 330,000 tested, 1.5% active. AID 463082;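 active = inhibition above the mean inhibition across the screen plus 3 SD, cut at about 25% in these data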;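 also: inhibitors block binding of the rhodamine activity-based probe so polarization drops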
Target sequence (Q13093 whole entry, looked up): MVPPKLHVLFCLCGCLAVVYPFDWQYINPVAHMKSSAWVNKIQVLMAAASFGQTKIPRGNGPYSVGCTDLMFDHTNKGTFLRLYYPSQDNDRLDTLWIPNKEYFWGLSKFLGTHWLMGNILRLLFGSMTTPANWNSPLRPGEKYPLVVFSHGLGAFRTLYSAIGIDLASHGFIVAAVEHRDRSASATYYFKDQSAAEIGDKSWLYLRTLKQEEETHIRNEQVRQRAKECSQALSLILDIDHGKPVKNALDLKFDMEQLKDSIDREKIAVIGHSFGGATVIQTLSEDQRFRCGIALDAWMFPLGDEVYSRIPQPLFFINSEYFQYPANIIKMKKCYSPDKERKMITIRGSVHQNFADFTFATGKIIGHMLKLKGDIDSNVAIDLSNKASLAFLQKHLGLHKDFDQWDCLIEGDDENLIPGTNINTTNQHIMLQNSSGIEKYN
PAFAH1B2 FP inh – blocks human PAF acetylhydrolase 1b catalytic subunit 2 | P68402 | recombinant PAFAH1B2, FP-rhodamine activity probe, fluorescence polarization | inhibition, % at 3.39 µM | 340,000 tested, 1.2% active | AID 492953;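 active = inhibition above the mean of all tested compounds plus 3 SD, cut at about 24% in these data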
Large screens that a line does not name were inactive. Rows were chosen to be rich in hits. Some 2.7% of all compounds tested hit in one or more screens of this group.

COc1ccc(C2=NOC(C(=O)Nc3ccc4c(c3)OCCO4)C2)c(OC)c1 (stereo not given)	none
Cc1ccc(C(=O)ON=C2CCN(c3ccc([N+](=O)[O-])cc3)CC2)cc1	PAFAH2 inh 77
c1cncc(Oc2ccc(NCCc3c[nH]c4ccccc34)cc2)c1	none (no result: PAFAH1B3 inh, PAFAH2 inh, pPAFAH inh, PAFAH1B2 FP inh)
Cc1ccc(CNS(=O)(=O)c2ccc3c(c2)NC(=O)CO3)cc1	PAFAH1B2 FP inh 26
CCOc1ccc(NS(=O)(=O)c2ccc3c(c2)N(C(C)=O)CCS3)cc1	pPAFAH inh 32
O=C(CC1C(=O)NCCN1Cc1ccccc1C(F)(F)F)NC1CCC1 (stereo not given)	none
O=[N+]([O-])c1cc([N+](=O)[O-])c2c(=Nc3ccccc3)n(-c3ccccc3)n(O)c2c1	TCR-CD3 inh 26
Cc1ccc2nc(SCC(=O)NCc3ccc4c(c3)OCO4)nc(=O)n2c1	none
CC(=O)c1cccc(NC(=O)COC(=O)CCNS(=O)(=O)c2ccccc2)c1	pPAFAH inh 29
O=C(NCc1ccc(Cl)cc1)C(=O)NCC1OCCN1S(=O)(=O)c1cc(F)ccc1F (stereo not given)	PAFAH1B2 FP inh 30.0
CCn1c(CSc2nnc(-c3cccnc3)n2-c2ccccc2C)nc2cc(C(=O)O)ccc21	pPAFAH inh 42.4 (no result: PAFAH1B3 inh, TCR-CD3 inh, PAFAH2 inh, PAFAH1B2 FP inh)
CN(CCCC1CCCC1)C(=O)CC1C(=O)NCCN1Cc1cccc(F)c1F (stereo not given)	none
COc1ccc(N2CCN(C(=O)CCNC(=O)c3ccc(C(C)(C)C)cc3)CC2)cc1	PAFAH1B2 FP inh 64
CCOC(=O)N[C@H](C(=O)N1CCC[C@H]1C(=O)NCc1ccccc1)C(C)C	none (no result: PAFAH1B3 inh, PAFAH2 inh, pPAFAH inh, PAFAH1B2 FP inh)
O=C(N1CCOCC1)C1(c2ccccc2)CCCCC1	PAFAH1B2 FP inh 28.2
Cc1ccc(-c2noc(CSc3nnc(Cc4ccccc4)n3-c3ccc(Cl)cc3)n2)cc1	pPAFAH inh 25
O=C(c1cccc(NS(=O)(=O)c2ccccc2)c1)N1CCCC1	none
Cc1ccc2nc(Cl)nc(-c3ccccc3)c2c1	none
CC(=O)N(c1ccc2oc(=O)sc2c1)S(=O)(=O)c1cccs1	none
Nc1cc2c(cc1O)CCCC2	pPAFAH inh 30.7
CC(=O)c1cccc(NC(=O)COc2cc(C)on2)c1	none
CCOC(=O)c1sc2cc([N+](=O)[O-])cc(SCC(=O)OC)c2c1N	pPAFAH inh 25
Cn1c(COc2ccc(Cl)cc2)nnc1SCC(=O)NC1CCCC1	none
C#CCOCCOCCOCCNc1nc(N2CCN(C(=O)C(Cc3ccc(O)cc3)n3cc(C(N)C(C)CC)nn3)CC2)nc(N2CCN(C(=O)C(Cc3ccc(O)cc3)n3cc(C(N)C(C)CC)nn3)CC2)n1 (stereo not given)	none
O=C(NC(Cc1ccccc1)C(=O)O)C1CCN(S(=O)(=O)c2cccc(C(F)(F)F)c2)CC1 (stereo not given)	pPAFAH inh 27
CCOc1ccc(NS(=O)(=O)c2ccc(C(=O)N3CCN(c4ncccn4)CC3)cc2)cc1	pPAFAH inh 26.7
O=C1NC(=O)C2(N1)c1ccccc1-c1ccccc12	none (no result: pPAFAH inh)
COc1ccc(/C=C/C(=O)OCC(=O)c2ccccc2F)cc1	none
Cc1ccc(CNS(=O)(=O)c2cc3c(cc2C)NC(=O)CO3)cc1	none
O=C(c1ccco1)N(c1ccccn1)c1ccccn1	none
C/C=C/c1ccc(OCCOc2cc(C=O)ccc2OC)c(OC)c1	pPAFAH inh 28
O=C1CCCC(=NNC(=O)c2cc3ccccc3cc2O)C1	none (no result: TCR-CD3 inh)
CC1CCN(S(=O)(=O)c2nnc(NC(=O)c3ccccc3Br)s2)CC1	PAFAH1B2 FP inh 27.8
Nc1nc2ncccn2c1-c1ccc(F)c(F)c1	none (no result: PAFAH1B3 inh, PAFAH2 inh, pPAFAH inh, PAFAH1B2 FP inh)
Oc1ccc(NCc2ccc(OCc3ccccc3)cc2)cc1	TCR-CD3 inh 30 (no result: pPAFAH inh)
OCCCNC(=S)Nc1ccc2nc(-c3ccccn3)c(-c3ccccn3)nc2c1	none
CCN(CC(=O)NCc1ccc(Cl)cc1)C(=O)CSc1ccc(Br)cc1	PAFAH1B2 FP inh 26
Oc1ccc(N=Nc2ccc3c(c2)OCCO3)c2cccnc12	pPAFAH inh 32.9
O=C(Nc1ccc(Cl)cc1)OC[C@@H]1CSCCS(=O)(=O)N1	none (no result: PAFAH1B3 inh, PAFAH2 inh, pPAFAH inh, PAFAH1B2 FP inh)
O=C(c1ccc(COc2ccc(Br)cc2)o1)N1N=C(C(F)F)CC1(O)C(F)F (stereo not given)	PAFAH1B2 FP inh 29
CSc1ccc(C(c2c(C(=O)O)[nH]c3ccccc23)c2c(C(=O)O)[nH]c3ccccc23)cc1	pPAFAH inh 29, PAFAH1B2 FP inh 62
Cc1ccccc1NS(=O)(=O)c1ccc(OCC(=O)NCc2ccccn2)cc1	pPAFAH inh 29
O=C(COC(=O)c1cc(=O)c2ccccc2o1)NC1CCCC1	none
